Compound activity: PubChem BioAssay, several laboratories
Compounds with a hit are over-represented: about 1.9% of the library has one in this group of screens.
NSD2 HMT inh = blocks human histone methyltransferase NSD2; NSD2 peptide methylation, AlphaScreen, 120 min; 310,000 compounds, 0.54% hits; inhibition, % at 12.5 µM; O96028; AID 743445; in the data active = inhibition above about 50%
ATG4B inhibitor = inhibitors of human ATG4B cysteine protease. ATG4B cleavage of LC3-PLA2, NBD-HPC fluorescence, 1 h. inhibition, % at 8.33 µM. 340,000 compounds, 0.51% hits; in the data active = inhibition above about 40%
N-glyco inh = blocks N-linked glycosylation in D54 reporter cells; D54 ERlucT glycosylation luciferase reporter, 24 h; percent of 100 nM tunicamycin response; 360,000 compounds, 0.23% hits; AID 588692; reporter increase, % at 12.5 µM;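 active = mean luciferase reporter signal, scaled so untreated is 0 and the glycosylation-blocking control 100, at or above a set limit in every replicate; inconclusive = mean reaches the limit but not every replicate does; inactive = mean below the limit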;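 also: luciferase carries N-glycosylation sites so blocking glycosylation raises the light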
Pemphigus Ab inh = inhibitors of pemphigus antibody binding to human desmoglein-3; P32926; DSG3-coupled beads, scFv-anti-DSG3-GFP binding, flow cytometry; stronger effect = lower value; binding (percent of control), % at 10 µM; 310,000 compounds, 0.48% hits; AID 588358;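 active = binding more than 3 SD below its plate's average and above zero; inconclusive = below that plate limit but binding exactly zero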
Target sequence (P32926 whole entry, looked up): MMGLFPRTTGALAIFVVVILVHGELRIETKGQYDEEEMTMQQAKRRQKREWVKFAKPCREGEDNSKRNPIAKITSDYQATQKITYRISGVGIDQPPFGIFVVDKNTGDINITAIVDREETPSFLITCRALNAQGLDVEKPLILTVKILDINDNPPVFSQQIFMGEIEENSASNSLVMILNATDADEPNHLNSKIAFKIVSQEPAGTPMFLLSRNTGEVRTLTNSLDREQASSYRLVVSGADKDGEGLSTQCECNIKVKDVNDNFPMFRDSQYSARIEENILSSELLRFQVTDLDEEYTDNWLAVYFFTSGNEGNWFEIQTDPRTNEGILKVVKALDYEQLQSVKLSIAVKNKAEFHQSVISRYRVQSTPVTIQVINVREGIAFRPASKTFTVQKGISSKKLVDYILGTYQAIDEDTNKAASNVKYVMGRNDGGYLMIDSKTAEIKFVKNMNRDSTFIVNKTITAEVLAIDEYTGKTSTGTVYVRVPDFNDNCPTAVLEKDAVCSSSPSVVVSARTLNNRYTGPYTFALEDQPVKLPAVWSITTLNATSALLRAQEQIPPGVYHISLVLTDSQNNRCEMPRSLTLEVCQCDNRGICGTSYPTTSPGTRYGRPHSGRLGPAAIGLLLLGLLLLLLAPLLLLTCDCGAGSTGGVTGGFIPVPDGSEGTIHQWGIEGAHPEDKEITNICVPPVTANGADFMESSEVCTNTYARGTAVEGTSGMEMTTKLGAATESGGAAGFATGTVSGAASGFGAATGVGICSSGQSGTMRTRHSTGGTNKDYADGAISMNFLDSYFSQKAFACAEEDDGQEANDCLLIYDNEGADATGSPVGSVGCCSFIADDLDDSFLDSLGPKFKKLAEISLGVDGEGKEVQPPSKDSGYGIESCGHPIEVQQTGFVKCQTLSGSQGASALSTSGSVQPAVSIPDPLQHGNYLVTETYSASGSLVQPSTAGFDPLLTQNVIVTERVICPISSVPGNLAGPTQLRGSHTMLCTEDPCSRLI
CaV13 FRET inh = Disruptors of the CACNA1D IQ motif to Ca2+-dependent inactivation inhibitor domain association, primary screening, Förster resonance energy transfer in intact living …; AID 743397; inhibition, % at 12.3 µM; HEK cells, CFP/YFP FRET ICDI-IQ, plate reader, 10 min; percent FRET-ratio fall versus neutral wells; 340,000 compounds, 0.098% hits;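 active = mean replicate inhibition of at least 30% and at least 1% of replicates passing that level; inconclusive = only one of the two criteria is met; inactive = neither criterion is met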
Vif imaging = HIV Vif inhibition; AID 602346; inhibition, % at 7.49 µM; HEK293T cells, Vif self-association by quenched fluorescence, imaging, 24 h; 340,000 compounds, 0.35% hits; in the data active = inhibition above about 50%, passing the limit was not always enough; inconclusive = no clear call, values can overlap the other calls; inactive = below about 31%
Of the large screens only hits and unclear results are named; the others gave an inactive call.

Cc1ccc(C(=O)O)cc1-c1ccc(/C=C2\SC(=O)N(CC(=O)Nc3ccccc3)C2=O)o1	none
O=C(NCCCN1CCOCC1)c1cc2nc(-c3ccco3)cc(C(F)(F)F)n2n1	Pemphigus Ab inh 33
COc1ccc(C(C#N)N2N=C(C)CC2c2ccccc2)cc1OC (stereo not drawn)	Vif imaging 54.3
COc1ccc(NC(=O)CCn2c(=S)[nH]c3ccccc3c2=O)cc1Cl	Pemphigus Ab inh 82, Vif imaging 57 (no result: ATG4B inhibitor)
C[N+](C)(C)CCN1C(=O)CSC1=O	Vif imaging 55
CCOC(=O)Nc1sc(NS(=O)(=O)c2ccc(C)cc2)nc1C	Pemphigus Ab inh 73, Vif imaging inconclusive
O=C(/C=C/C(=O)NCc1cccs1)NCc1cccs1	Pemphigus Ab inh 72
O=C(O)c1cc(-c2ccccc2)n(-c2ccc(F)cc2)n1	none
CCn1c(/C=C/c2ccc(F)cc2)nc2ccccc2c1=O	Vif imaging 60
O=C(CCn1c(=O)oc2ccccc21)Nc1ccccc1	Pemphigus Ab inh inconclusive
O=c1oc(-c2cccnc2)nc2ccccc12	Pemphigus Ab inh 77 (no result: CaV13 FRET inh)
COc1cccc(C2N(c3ccc(Cl)c(Cl)c3)C(=O)C3CCCN32)c1OC (stereo not drawn)	none (no result: NSD2 HMT inh)
Cc1cnc(NC(=O)CN2CCN(c3ccccn3)CC2)s1	Vif imaging 114
O=C(CCn1c(=S)[nH]c2ccccc2c1=O)Nc1cccc(Cl)c1	none
O=C(CNC(=O)Cc1ccccc1)N=Nc1c(O)[nH]c2ccccc12	none (no result: Pemphigus Ab inh)
CC(C)(C)c1ccc(C(=O)c2c[nH]c(C(=O)NCCCN3CCOCC3)c2)cc1	Pemphigus Ab inh -3.8
Nc1c(C(=O)Nc2ccccc2)sc2nc(-c3cccnc3)ccc12	none (no result: ATG4B inhibitor, N-glyco inh, Pemphigus Ab inh, Vif imaging)
O=C(/C=C(\O)c1ccc(Cl)cc1)C(=O)NNC(=O)C(O)(c1ccccc1)c1ccccc1	ATG4B inhibitor 42 (no result: NSD2 HMT inh, CaV13 FRET inh)
Cc1ccccc1Nc1nc(N)nc(CSc2nnc(-c3ccccc3)n2C)n1	none (no result: CaV13 FRET inh, Vif imaging)
CCOC(=O)C1=C(C)N=c2s/c(=C\c3ccc(OCC(=O)O)cc3)c(=O)n2C1c1ccccc1OC (stereo not drawn)	none
O=C(O)c1cccc(-n2cccc2/C=C2/NC(=O)N(c3cccc(Cl)c3)C2=O)c1	none
O=c1c(-c2ccccc2Cl)coc2c(CN3CCCCC3)c(O)ccc12	none
O=C(CN(Cc1ccccc1)C(=O)CNS(=O)(=O)c1ccccc1)NCC1CCCO1 (stereo not drawn)	none
CCc1cccc2c(SCC(=O)NCC3CCCO3)nc(-c3ccc(F)cc3)nc12 (stereo not drawn)	Pemphigus Ab inh 78 (no result: Vif imaging)
Oc1ccc(-c2cn3c(n2)SCC3)cc1	none (no result: CaV13 FRET inh)
Cc1cc(NC(=O)CCCN2C(=O)/C(=C/c3cccs3)SC2=S)no1	Pemphigus Ab inh 15.9
COc1ccc(C(=O)c2sc3nc(-c4ccc(OC)cc4)ccc3c2N)cc1	Pemphigus Ab inh 26, CaV13 FRET inh 134
CCOc1ccc(NC(=O)CSc2nc3c([nH]c4ccccc43)c(=O)n2C)cc1	none (no result: NSD2 HMT inh)
O=C(C[n+]1cccc2ccccc21)c1ccc(Br)cc1	Vif imaging 93
CCOC(=O)c1ccc2ncc(C(=O)OCC)c(NCc3ccco3)c2c1	Pemphigus Ab inh 47 (no result: Vif imaging)
O=C(COC(=O)COc1ccc(Cl)cc1Br)NC1CCCCCC1	Vif imaging 59.3
Cc1cc(C)cc(NC(=O)CCc2nc3sc4c(c3c(=O)[nH]2)CCCC4)c1	Vif imaging 151 (no result: NSD2 HMT inh)
Cc1ccncc1CNC(=O)c1ccccc1	none
O=C(O)c1ccc2c(c1)C1C=CCC1C(c1cc3c(cc1Br)OCO3)N2 (stereo not drawn)	none
O=C(NCCCn1ccnc1)C(=O)NCC(c1cccnc1)N1CCN(c2ccccc2)CC1 (stereo not drawn)	Vif imaging 54 (no result: NSD2 HMT inh)
CCOc1ccc2nc(NCCCNC(=O)c3cc(OC)c(OC)c(OC)c3)c(C#N)cc2c1	CaV13 FRET inh active
CCN1CCN(C2=C(NS(=O)(=O)c3ccc(C)cc3)C(=O)c3ccccc3C2=O)CC1	NSD2 HMT inh 51
FC(F)Oc1ccccc1NC(=S)Nc1cccnc1	none
Cc1ccccc1NC1=C/C(=N\S(=O)(=O)c2cccs2)c2ccccc2C1=O	ATG4B inhibitor 95
N[C@@H](Cc1ccc(O)c(O)c1)C(=O)O	none (no result: NSD2 HMT inh)
CCCCCOC(=O)Nc1nc(=O)n([C@@H]2O[C@H](C)[C@@H](O)[C@H]2O)cc1F	none (no result: ATG4B inhibitor, N-glyco inh, Pemphigus Ab inh, CaV13 FRET inh, Vif imaging)
O=C(O)c1cc(=O)c2cc(Cl)ccc2o1	none
O=[N+]([O-])c1cc(S(=O)(=O)C(F)(F)F)ccc1Sc1nc2ccccc2[nH]1	N-glyco inh 68
COc1ccc(S(=O)(=O)N2CCN(C(=O)c3cnc(C)cn3)CC2)cc1	none (no result: Vif imaging)
O=S(=O)(Nc1ccc(-c2csc(-c3ccccc3)n2)cc1)c1ccc(F)cc1	none
N#CCC(CNc1ncc(C(F)(F)F)cc1Cl)OC(=O)c1ccc(Cl)cc1Cl (stereo not drawn)	N-glyco inh 30
CN(Cc1ccco1)C(=O)[C@H](Cc1ccccc1)NC(=O)CC[C@H]1O[C@@H](n2ccc(=O)[nH]c2=O)[C@H](O)[C@@H]1O	none (no result: NSD2 HMT inh, ATG4B inhibitor, Pemphigus Ab inh)
Cc1cccc(N2CCN(C(=O)c3ccc4nc[nH]c4c3)CC2)c1C	none
Cc1nc(COC(=O)c2ccc(CO)cc2)cs1	none (no result: Pemphigus Ab inh)
O=C(NC1CCCCC1)C1CCCN1C(=O)NCc1ccccc1 (stereo not drawn)	none
O=C1c2cccc3c(N4CCCCC4)ccc(c23)C(=O)N1c1cccc(O)c1	Vif imaging 185
O=S(=O)(c1cc(-c2nnc(-c3ccc(Br)cc3)o2)ccc1Br)N1CCCCCC1	Pemphigus Ab inh 74 (no result: NSD2 HMT inh, CaV13 FRET inh)
O=C(/C=C/c1ccncc1)c1ccc2c(c1)OCCO2	N-glyco inh 70.4
Nc1ccc(C(=O)c2ccccc2C(=O)O)cc1Cl	Vif imaging 55
COc1cc(N(C(C)=O)c2ccc(O)cc2)c2ncccc2c1	none (no result: ATG4B inhibitor)
Cc1cc(N2CCN(S(=O)(=O)c3ccc(Cl)c(Cl)c3)CC2)c2ccccc2n1	Vif imaging 86
COc1ccc(-c2nc(CS(=O)CC(=O)NCc3ccc4c(c3)OCO4)c(C)o2)cc1 (stereo not drawn)	none (no result: NSD2 HMT inh)
CCOC(=O)c1sc2nc3c(SCCC#N)cc(C(=O)c4cc(F)ccc4O)cn3c(=O)c2c1C	none
CCOc1ccccc1N(CC(=O)NCC1CCCO1)C(=O)CCC(=O)Nc1nccs1 (stereo not drawn)	Vif imaging 61
O=c1[nH]c(=O)n(C(c2ccccc2)c2ccccc2)cc1Br	none
O=c1c2cc(-c3ccccc3)sc2ncn1-n1cccc1	Pemphigus Ab inh 82 (no result: NSD2 HMT inh)
Cc1nn(C)c(C(=O)N2CCN(C(=O)c3ccco3)CC2)c1[N+](=O)[O-]	none
CCOC(=O)[C@@H]1[C@H]2COc3cc(OC)ccc3[C@H]2N2C(=O)N(c3ccccc3)C(=O)[C@]12C	none (no result: NSD2 HMT inh)
Cc1c(C(=O)N2CCN(C(=O)c3ccco3)CC2)sc2nc(-c3ccc(F)cc3)cn12	none (no result: NSD2 HMT inh)
CC(=O)Nc1cc(=O)c2cccnc2[nH]1	Pemphigus Ab inh 73 (no result: NSD2 HMT inh)
Cc1cc[n+](C2=C([O-])c3ccccc3C(=O)/C2=N\S(=O)(=O)c2cccs2)cc1C	none
CCOC1=C2[C@H](c3ccc(CC)cc3)N(S(=O)(=O)c3ccc(C)cc3)C[C@H]2C(C#N)(C#N)C(C#N)(C#N)C1	N-glyco inh 33 (no result: NSD2 HMT inh, ATG4B inhibitor, Pemphigus Ab inh, Vif imaging)
CCOc1ccccc1N(CC(=O)Nc1cccc2ccccc12)S(C)(=O)=O	none
